Experimental findings from PubChem BioAssay (NCATS) are described below.

The nature of assay [1]: Cell Viability - HUV-EC-C (AID 542). Note: % is set by controls: 0 for no effect and ±100 for the full control effect; nearly all actives have a fitted effect of over 35% in size. A digest of the protocol: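 HUV-EC-C human vascular endothelial cells, 1000/well, exposed to compound for 40 hr at 37 °C in complete medium. Intracellular ATP was read by CellTiter-Glo luminescence. AC50 came from Hill-equation fits of concentration-response data.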
Assay [2] in a line: Cellular Toxicity (caspase-3) HepG2 (AID 654).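 Note: cells exposed to compound for 16 hours before reading; 0% = DMSO alone and 100% = caspase signal from 100 µM tamoxifen.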 A digest of the protocol:
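HepG2 cells (1500/well) were treated 16 h at 37 °C in complete medium, then caspase 3/7 activity was read by Caspase-Glo luminescence. Data were normalized to DMSO and 100 uM tamoxifen; AC50 came from Hill-equation fits of qHTS concentration-response.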

Assay [3] can be described thus: Cellular Toxicity (caspase-3) MRC-5 (AID 659).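 Note: 0% = DMSO basal and 100% = 10 µM staurosporine.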 A digest of the protocol: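 Concentration-dependent caspase 3/7 activation is measured in human normal lung fibroblasts (MRC-5) following 16-hour treatment. AC50 values come from standard Hill-equation modeling of luminescence normalized to DMSO and 10 uM staurosporine.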
Assay [4] can be described thus: Cellular Toxicity (caspase-3) Mesangial (AID 660).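 Note: cells exposed to compound for 16 h before the caspase read.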 A digest of the protocol: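 Human renal glomerular mesangial cells, 1000/well, 5 h at 37 C before 16 h compound treatment. Caspase-Glo 3/7 luminescence after 20 min; normalized to DMSO and 100 uM tamoxifen, AC50 from Hill fit.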
Assay [5] in a line: Cellular Toxicity (caspase-3) Hek293 (AID 664).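 Note: cells exposed to compound for 16 h at 37 °C before readout.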 The following applies: HEK293 caspase-3 activation, DMSO = 0%, 100 µM tamoxifen = 100%; at 92.2 µM (top of the series). A digest of the protocol:
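HEK293 cells in complete medium treated 16 h at 37 °C, then Caspase-Glo 3/7 luminescence read after 20 min at room temperature. Normalized to DMSO and 100 uM tamoxifen; AC50 from Hill fit of concentration-response.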

A short description of assay [6]: Cellular Toxicity (caspase-3) NIH 3T3 (AID 666).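 Note: caspase signal read after 16 h compound exposure; 0% = DMSO basal and 100% = 100 µM tamoxifen stimulation.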 A digest of the protocol: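 Mouse NIH 3T3 fibroblasts (1000/well) treated 16 h at 37 C; caspase-3/7 activity measured by Caspase-Glo 3/7 luminescence after 20 min. Normalized to DMSO and 100 uM tamoxifen; AC50 from Hill fits.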
A short description of assay [7]: MultiTox-Fluor Cytotoxicity Assay - LYMP1-002 - Live Cells (AID 955). Note: % is set by controls: 0 for no effect and ±100 for the full control effect. A digest of the protocol:
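Human lymphoblastoid LYMP1-002 cells, 2500/well, treated 16 h at 37 C in complete medium. Live-cell protease activity via GF-AFC fluorescence (Ex/Em 405/510) after 60 min reagent incubation; AC50 from Hill fits.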

Assay [8] can be described thus: Cell Viability - LYMP2-004 (AID 966).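 Note: plate controls were DMSO only for no effect and tetraoctylammonium bromide control for full effect; nearly all actives have a fitted effect of over 65% in size.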 The essentials:
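Lymphoblastoid LYMP2-004 cells, 2500 per well, were preincubated for 5 hr and then treated with compound for 24 h at 37 C in complete medium. Viability was read as cellular ATP by CellTiter-Glo luminescence, and AC50 values were taken from Hill fits to concentration-response data.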

Assay [9] in a line: Cell Viability - LYMP2-009 (AID 968).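 Note: 0% = DMSO alone and the full-kill end = tetraoctylammonium bromide at 92 µM; nearly all actives have a fitted effect of over 55% in size.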
Assay [10] in a line: Cell Viability - LYMP2-011 (AID 969).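 Note: 0% = DMSO only and full inhibition = 92 µM tetraoctylammonium bromide; nearly all actives have a fitted effect of over 60% in size.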 The essentials:
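2500 cells/well in complete medium, compound-treated 24 h at 37 C. Viability read as intracellular ATP by CellTiter-Glo luminescence after 30 min at room temperature. AC50 from Hill fits of qHTS concentration-response data.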

A short description of assay [11]: Cell Viability - LYMP2-017 (AID 972). Note: % is set by controls: 0 for no effect and ±100 for the full control effect; nearly all actives have a fitted effect of over 55% in size. A digest of the protocol:
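LYMP2-017 human lymphoblastoid cells (2500/well) settled 5 hr at 37 C, then exposed to compound 24 hr at 37 C in complete medium. Viability taken as intracellular ATP by CellTiter-Glo luminescence after 30 min at RT; AC50 from Hill fits.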

A short description of assay [12]: Cell Viability - LYMP2-025 (AID 976).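 Note: plate controls were DMSO only for no effect and tetraoctylammonium bromide control for full effect.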 A digest of the protocol: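 Human lymphoblastoid LYMP2-025 cells, 2500/well, exposed 24 h at 37 C in complete medium in 1536-well qHTS. Viability as cellular ATP by CellTiter-Glo luminescence; AC50 from Hill fits of concentration-response data.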
Assay [13] is described as follows: Cell Viability - LYMP2-026 (AID 989). Note: % is set by controls: 0 for no effect and ±100 for the full control effect; nearly all actives have a fitted effect of over 50% in size. The essentials: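 Human lymphoblastoid LYMP2-026 cells, 2500/well, exposed to compound 24 h at 37 C in complete medium. Viability as intracellular ATP by CellTiter-Glo luminescence; AC50 from Hill fits of qHTS concentration-response.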
Assay [14] concerns the target Vitamin D3 receptor (Homo sapiens) (UniProt P11473). In words: qHTS assay for small molecule agonists of vitamin D receptor signaling (AID 588543; calls by dose curve;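 note: 0% = DMSO basal and 100% = reference agonist control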). The essentials: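 VDR-UAS-bla HEK293T cells, 2000/well, 2% charcoal-stripped FBS; compound titration 16 h at 37 C; CCF4 beta-lactamase ratio read. Normalized to 50 nM 1-alpha,25-dihydroxyvitamin D3 (100%) and DMSO; Hill fit gives EC50, efficacy.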

Assay [15] is described as follows: qHTS assay for small molecule disruptors of the mitochondrial membrane potential - 1 hr assay (AID 651754; calls by dose curve; note: nearly all actives have a fitted effect of over 35% in size; note: potency is the fitted concentration of half-maximal effect). A digest of the protocol: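 HepG2 cells, attached overnight, were exposed to compound for 1 hr at 37C, then stained 30 min with a potentiometric dye. Ratio of red aggregate (590nm) to green monomer (535nm) fluorescence reports membrane potential; collapse shifts signal toward green.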

The target of assay [16] is Nuclear receptor ROR-gamma (Homo sapiens) (UniProt P51449). As to the kind of experiment: qHTS assay for small molecule antagonists of the retinoid-related orphan receptor gamma (ROR-gamma) signaling pathway (AID 651802).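 Note: luciferase reporter luminescence driven by ROR response element; % is set by controls: 0 for no effect and ±100 for the full control effect; nearly all actives have a fitted effect of over 60% in size.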 A digest of the protocol:
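CHO cells with TET-inducible ROR-gamma and RORE-luciferase reporter, dosed then doxycycline-induced. After 16 h at 37C, One-Glo luminescence read; decreased signal indicates antagonism.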

Assay [17] is described as follows: qHTS assay for small molecule agonists of the antioxidant response element (ARE) signaling pathway measured by Nrf2-dependant transcriptional activity - cell viability counter screen (AID 720653; active = well fitted curve in the direction sought with a large enough effect in the repeat runs; an effect the other way counts as inactive or inconclusive; note: % is set by controls: 0 for no effect and ±100 for the full control effect). Conditions: ARE-bla HepG2 viability, CellTiter-Glo ATP luminescence, 16 h; hits give low values. A digest of the protocol: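 Cytotoxicity counter screen: intracellular ATP quantified by CellTiter-Glo luminescence in the same ARE-bla HepG2 plates, after 16 h compound exposure and a 2 h beta-lactamase substrate step.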

Assay [18] can be described thus: qHTS assay for small molecule activators of the p53 signaling pathway (AID 651743; active = well fitted activation curve with a large enough effect in the signal ratio, not every such curve was filed as active; the % refers to the signal ratio; note: % of control where 0% means no effect). The following applies: HCT-116 p53RE-bla, beta-lactamase FRET ratio, 16 h; activation: hits give high values. The essentials: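 Read-out is fluorescence intensity from the LiveBLAzer B/G FRET substrate, added for 2 hours at room temperature after HCT-116 p53RE-bla cells had been incubated with compounds for 16 hours at 37 C.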

Assay [19] can be described thus: qHTS assay for small molecule agonists of the antioxidant response element (ARE) signaling pathway measured by Nrf2-dependant transcriptional activity (AID 720636; active = well fitted curve in the direction sought with a large enough effect in the repeat runs; an effect the other way counts as inactive or inconclusive;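 note: HepG2 cells with an ARE-driven luciferase reporter; % of control where 0% means no effect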). The essentials: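 Reporter gene assay, HepG2 ARE-luc: 16 hr compound, 37 C, 5% CO2; read-out luciferase luminescence.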
Assay [20] is described as follows: Cell Viability - LYMP1-003 - Assay at 40 hr (AID 964). Note: % is set by controls: 0 for no effect and ±100 for the full control effect; nearly all actives have a fitted effect of over 60% in size. The essentials:
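LYMP1-003 human lymphoblastoid cells, 2500/well, preincubated 5 h at 37 C, then treated with compound for 40 h at 37 C. Intracellular ATP read by CellTiter-Glo luminescence after 30 min at room temperature; AC50 from Hill-equation fits.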

The structures appear in SMILES notation. “And” between values parts separate entries of the source, which are not always exact repeats. Equal entries are not always repeated. Values without a mark were called inactive. Inconclusive results are not listed. The source made the active and inactive calls. Unless noted, calls come from the whole dose curve; as a rule, active = well fitted curve in the direction sought with a large enough effect; inconclusive = small, poorly fitted or top-dose-only effect, or another doubt; inactive = no such curve, though single readings can be large; an effect the other way counts as inactive or inconclusive.

Sequence of Nuclear receptor ROR-gamma (Homo sapiens) (P51449 whole entry, looked up): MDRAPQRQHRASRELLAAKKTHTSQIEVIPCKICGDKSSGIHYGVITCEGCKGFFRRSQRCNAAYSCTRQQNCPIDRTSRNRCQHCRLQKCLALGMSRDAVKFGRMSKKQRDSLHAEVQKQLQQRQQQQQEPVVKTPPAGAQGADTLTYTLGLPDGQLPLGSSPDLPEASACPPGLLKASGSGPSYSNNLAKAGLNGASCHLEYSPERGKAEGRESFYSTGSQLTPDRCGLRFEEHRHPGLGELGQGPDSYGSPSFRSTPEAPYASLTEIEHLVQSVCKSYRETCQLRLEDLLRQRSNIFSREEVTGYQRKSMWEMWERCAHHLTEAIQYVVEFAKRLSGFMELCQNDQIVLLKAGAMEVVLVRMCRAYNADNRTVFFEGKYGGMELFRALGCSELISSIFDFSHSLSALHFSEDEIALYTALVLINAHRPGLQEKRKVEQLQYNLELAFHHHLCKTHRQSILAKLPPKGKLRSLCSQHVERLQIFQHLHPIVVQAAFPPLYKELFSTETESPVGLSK
Sequence of Vitamin D3 receptor (Homo sapiens) (P11473 whole entry, looked up): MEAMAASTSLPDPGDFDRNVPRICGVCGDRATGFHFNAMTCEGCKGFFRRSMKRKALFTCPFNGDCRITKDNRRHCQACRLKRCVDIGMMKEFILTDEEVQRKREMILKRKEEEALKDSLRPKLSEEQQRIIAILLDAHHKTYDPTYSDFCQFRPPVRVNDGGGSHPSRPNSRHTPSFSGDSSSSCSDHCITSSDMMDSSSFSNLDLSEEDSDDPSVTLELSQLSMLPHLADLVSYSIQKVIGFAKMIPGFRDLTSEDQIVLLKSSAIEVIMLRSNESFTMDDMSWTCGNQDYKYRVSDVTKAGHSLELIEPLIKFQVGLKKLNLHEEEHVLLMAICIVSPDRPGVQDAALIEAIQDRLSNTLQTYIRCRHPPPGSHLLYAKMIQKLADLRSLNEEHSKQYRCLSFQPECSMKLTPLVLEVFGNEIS

Turning to `c1ccc(Nc2ccc(Nc3ccccc3)cc2)cc1`, the Potency entry in [1], in [6], in assay [8], in assay [9], in assay [10] and in assay [11] was “inactive” throughout. The Potency result in assay [12], in assay [13] and in assay [16] was “inactive” in each case. Moreover, the call in assay [2], in assay [3], in assay [4], in [7] and in [14] was inactive. Further, the caspase-3 activation in assay [5] is -2.23%. Also, the Potency in [15] is 42.2 µM (active). Besides, in assay [17], the max response was -13.9%.
Regarding `ClC(Cl)(Cl)C(Cl)(Cl)Cl`, the Potency entry in [1], in assay [6], in assay [8], in assay [9], in assay [11] and in assay [12] was “inactive” each time. Besides, the Potency result in assay [13], in assay [15], in assay [16] and in assay [19] was “inactive” in each case. Besides, the compound was called inactive in assay [2], in assay [3], in assay [4], in [7] and in [14]. Further, the caspase-3 activation in assay [5] was -1.3%. Also, the activation in [18] was -2.98%. Moreover, in assay [17], the max response was -0.289%.
Consider `NNC(N)=S`, for which the Potency entry in [1], in assay [6], in assay [9], in assay [10], in assay [11] and in assay [12] was “inactive” throughout. In addition, the Potency entry in assay [15], in [16] and in [19] was “inactive” throughout. Moreover, the compound was classed as inactive in assay [2], in assay [3], in assay [4], in assay [7] and in assay [14]. Also, the caspase-3 activation in assay [5] was 0.435%. In addition, the activation in assay [18] was -3.14%. Also, the max response in [17] is 16.5%.
Regarding `Cl/C=C/CCl`, the Potency entry in assay [1], in assay [6], in [20], in [8], in [12] and in [13] was “inactive” each time. Besides, the Potency result in [15], in assay [16] and in assay [19] was “inactive” each time. Besides, the outcome in assay [2], in [3], in assay [7] and in assay [14] was inactive. Also, the caspase-3 activation in assay [5] is -1.73%. In addition, in assay [18], the activation is -2.05%.
As to `CNC(=O)O/N=C/C(C)(C)S(C)=O` (stereo not drawn), the result in assay [2], in assay [3] and in [14] was inactive. Further, the caspase-3 activation in assay [5] was -2.67%. In addition, the Potency entry in assay [20], in assay [8], in assay [9], in assay [10], in assay [11] and in [13] was “inactive” throughout. The Potency entry in assay [15], in [16] and in [19] was “inactive” in each case. Besides, the activation in assay [18] was -0.482% and 5.01%.
As to `OCC(Cl)CCl` (stereo not drawn), the compound was called inactive in assay [4], in [7] and in assay [14]. Besides, in assay [5], the caspase-3 activation is 1.15%. Also, the Potency entry in assay [6], in assay [20], in assay [9], in assay [10], in [11] and in assay [12] was “inactive” throughout. The Potency result in assay [13], in assay [15], in assay [16] and in assay [19] was “inactive” in each case. Moreover, in assay [18], the activation is -0.732%. Also, in assay [17], the max response is -10.2%.
Regarding `Nc1cc(Cl)cc(C(=O)O)c1Cl`, the Potency result in assay [1], in [20], in assay [8], in assay [10], in assay [11] and in [15] was “inactive” each time. Besides, the Potency result in [16] and in [19] was “inactive” throughout. Moreover, the compound was classed as inactive in assay [2], in [3], in assay [4], in assay [7] and in assay [14]. Also, the caspase-3 activation in assay [5] was -1.19%. In addition, the activation in [18] is -3.99% and 3.61%. In assay [17], the max response is -8.07% and -24.7%.
